Here are results for 5 compounds from PubChem BioAssay.

Broadly, the inhibition is the drop in the measured response relative to a control, in per cent. In general, remaining activity refers to the signal under treatment as a percentage of the control signal. In general, viability refers to a read-out of living cells in per cent, often relative to untreated cells.

Molecules are shown by their SMILES. Several values for one entry are separate records, joined by “and”; a condition that tells them apart may be missing. Identical values can stand only once. Where a structure was tested more than once in an assay, its records may differ in their call. Activity calls are given as the source filed them. Unless noted, no rule for the calls is given here.

The nature of assay [1]: circadian clock period modulators, cell-based, LOPAC library, luminescence reporter (AID 2774).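 Also: values are relative to mean of DMSO wells on each plate.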 The settings on record: circadian reporter cells, at 7 µM, actives lie on both sides.
Assay [2] deals with Hepatitis C virus NS3 helicase. The assay is described as follows: HCV NS3 helicase inhibitors, primary screen, biochemical, fluorescence polarization, LOPAC1280 library (AID 687035; in the data active = inhibition above about 37%). Particulars: Purified HCV NS3 helicase, Cy5-dT15 ssDNA binding fluorescence polarization; stronger effect = higher value; concentration not given here.
The nature of assay [3]: Cy5 fluorescence quenching or enhancement artefacts, artefact control for HCV NS3 helicase inhibitor project, biochemical, LOPAC1280 (AID 687037). The settings on record: Cy5-DNA-NS3h complex fluorescence interference counterscreen. On the technique in general: Counterscreens check selectivity or assay interference.
Assay [4] has as its system Aerobactin synthetase IucA (Klebsiella pneumoniae). The assay is described as follows: IucA aerobactin synthetase inhibitors, biochemical, Tocris library, absorbance (AID 1345561).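 Also: 100% = enzyme without compound and 0% = no enzyme.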 Particulars: purified IucA enzyme assay, absorbance (OD) read-out; stronger effect = lower value;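 tested at 8 µM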.
The nature of assay [5]: sensitizers of A549 cells to miR-34 induction, primary screen, imaging, A549 dox-inducible miR-34, nuclei and caspase counts (AID 1347080;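 active = compounds whose cell count with miR-34 switched on is under 0.7 times the count with it off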). The settings on record: A549 miR-34 inducible, Hoechst nuclei count, 48 h.
Assay [6] is described as follows: inhibitors of Cryptococcus chitosan production, flow cytometry, Cibacron Brilliant Red staining (AID 1347148).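 Also: compound exposure lasted three days at 37 degrees C.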 Particulars: Cryptococcus neoformans chitosan, stronger effect = lower value; at 10 µM unless noted. A general note: Flow cytometry measures light scatter and fluorescence of single cells or particles in a stream.
Assay [7] can be described thus: phospholipid biosynthesis inhibitors in animal cells, primary screen, cell-based, LOPAC library, screen 4 (AID 1347384). Particulars: phospholipid biosynthesis inhibition screen, at 10 µM.
The nature of assay [8]: viability rescue of complex I mutant cybrids, primary screen, cell-based, galactose medium, ATP luminescence (AID 1645843;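 active = z-score of at least 1.8 in each of two replicates, scored against plate mean and spread of sample wells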;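 also: positive z means more ATP and so rescue of galactose-driven cybrid death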). The settings on record: complex I mutant cybrid cells, 72 h, stronger effect = higher value.
A short description of assay [9]: hESC survival regulators, cell-based (AID 493140).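 Also: cells exposed to compounds for four days before counting.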 The settings on record: human embryonic stem cell survival screen; stronger effect = higher value.
A short description of assay [10]: modifiers of HSF1 nuclear foci, imaging, Selleck Cancer Library (AID 1347162; in the data active = plate-normalised HSF1 focus index below about 0.46). Particulars: human cells, at 10 µM; SSMD: measured here: HSF1 foci SSMD mean; cell count: measured here: cell number; plate-normalised HSF1 focus index: stronger effect = lower value.
Assay [11] is described as follows: survival rescue of mitochondrial mutant cells in low glucose, primary screen, MELAS cybrids, Rieske KO mouse fibroblasts, CellTiter-Glo (AID 1508586;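 active = mean z-score across replicates of 1.96 or higher in either the MELAS or the Rieske mutant cell line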;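 also: z relative to plate mean and SD of compound and empty wells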).
Assay [12] can be described thus: ovarian cancer cell viability with rucaparib, profiling panel, oncology-focused library, rucaparib conditional (AID 1508598;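 active = normalized viability below 100% at a tested concentration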). Particulars: patient-derived ovarian cancer cells, CellTiter-Glo viability, 144 h, stronger effect = lower value. On the technique in general: ATP-based viability assays read luminescence as a measure of living cells.
Where [13] appears, read: stronger effect = lower value, cell number ratio, induced over uninduced.
Setting [14] is: measured here: relative caspase fold change +Dox/-Dox.
Where [15] appears, read: measured here: total cells with miR-34 induction, stronger effect = lower value.
Setting [16] is: measured here: total cells without miR-34 induction.

`S=C(S)OC1CC2CC1C1CCCC21` (stereo not drawn): in assay [1], the period change was -0.18 h (inactive). Also, in assay [2], the inhibition is -2% (inactive). Also, the fluorescence ratio (interference) in [3] was 1 (inactive). The remaining activity in assay [4] is 120% (inactive). Besides, the fold change was 0.999 (inactive) and 0.847 (inactive) and 0.975 (inactive) in [5] (setting [13]); 0.874 and 0.927 and 0.9 in assay [5] (setting [14]). In addition, the cell count in assay [5] (setting [15]) is 10600 and 4560 and 8830; in assay [5] (setting [16]) it was 10600 and 5380 and 9060. Also, the fold fluorescence in [6] was 5.66 [at 187.6 µM] (inactive). Also, the call in assay [7] was inactive. The z-score in assay [8] is -0.025 (inactive) and -0.095 (inactive).
For the compound `Oc1cc2c(cc1O)C(c1ccccc1)CNCC2` (stereo not drawn), the period change in [1] is 0.125 h (inactive). Moreover, in [2], the inhibition was -3% (inactive). In addition, the fluorescence ratio (interference) in [3] is 1 (inactive). In assay [4], the remaining activity was 113% (inactive). Also, the fold change was 0.993 (inactive) and 0.954 (inactive) in [5] (setting [13]); 1.37 and 0.889 in [5] (setting [14]). Also, the cell count in assay [5] (setting [15]) is 10500 and 10200; in assay [5] (setting [16]), 10600. Further, the result in [7] was inactive. In addition, the z-score in assay [8] was 0.58 (inactive) and 0.48 (inactive).
On to `CN(C)c1ccc(/C=C2\C(=O)Nc3ccccc32)cc1`, for which, in assay [1], the period change was -0.18 h (inactive). The survival in assay [9] is 85.4 (inactive). The inhibition in assay [2] is -2% (inactive). Also, the fluorescence ratio (interference) in assay [3] was 0.9 (inactive). Besides, the remaining activity in assay [4] is 109% (inactive). Also, the fold change was 1.15 (inactive) and 1.05 (inactive) and 0.834 (inactive) in assay [5] (setting [13]); 1.24 and 1.39 and 0.903 in assay [5] (setting [14]). Also, the cell count in assay [5] (setting [15]) was 7000 and 1360 and 6590; in assay [5] (setting [16]) it was 6070 and 1300 and 7900. For the same compound, in assay [6], the fold fluorescence was 5.59 [at 189.2 µM] (inactive). The result in assay [7] was inactive. Besides, the z-score in assay [8] was 3.25 (active) and 0.195 (inactive).
`C=CCN1CCc2cc(O)c(O)cc2C(c2ccccc2)C1` (stereo not drawn): in assay [1], the period change was 0.045 h (inactive). For the same compound, in assay [2], the inhibition is -4% (inactive). Also, the fluorescence ratio (interference) in [3] is 0.9 (inactive). Besides, in [4], the remaining activity was 113% (inactive). Further, the fold change was 0.956 (inactive) and 0.974 (inactive) in assay [5] (setting [13]); 1.26 and 0.531 in assay [5] (setting [14]). In addition, the cell count is 10300 and 8820 in assay [5] (setting [15]); 10700 and 9060 in [5] (setting [16]). Besides, the call in [7] was inactive. The z-score in [8] was -1.29 (inactive) and -0.785 (inactive).
Regarding `Cn1cc(C2=C(c3ccc(Cl)cc3Cl)C(=O)NC2=O)c2ccccc21`, the period change in assay [1] is 0.025 h (inactive). Further, the inhibition in assay [2] was -3% (inactive). Further, in assay [3], the fluorescence ratio (interference) is 1 (inactive). Besides, the remaining activity in assay [4] was 92.7% (inactive). The fold change in assay [5] (setting [13]) is 0.99 (inactive) and 0.96 (inactive) and 1.01 (inactive); in assay [5] (setting [14]) it was 1.07 and 0.76 and 0.707. The cell count was 4090 and 5760 and 2500 in assay [5] (setting [15]); 4130 and 6000 and 2470 in [5] (setting [16]); 7820 in assay [10]. Further, in assay [10], the SSMD amounted to 1.42. The plate-normalised HSF1 focus index in [10] was 1.09 (inactive). Moreover, in [7], the outcome was inactive. Also, the z-score in assay [11] (MELAS cybrid survival, CellTiter-Glo 48 h, stronger effect = higher value) is -0.394 (inactive); in [11] (Rieske KO mouse fibroblast survival, CellTiter-Glo 72 h) it was 0.82. Moreover, the viability in [12] (at 0.000305 µM, OCI-C5x cells, with rucaparib 10 µM, 100% = cells with rucaparib alone) was 106% (inactive); in [12] (at 0.000305 µM, OCI-C5x cells, without rucaparib) it was 117% (inactive); in assay [12] (at 0.000305 µM, OCI-P5x cells, with rucaparib 20 µM, 100% = cells with rucaparib alone), 102% (inactive); in [12] (at 0.000305 µM, OCI-P5x cells, without rucaparib), 103% (inactive); in [12] (at 0.00122 µM, OCI-C5x cells, with rucaparib 10 µM, 100% = cells with rucaparib alone), 122% (inactive); in [12] (at 0.00122 µM, OCI-C5x cells, without rucaparib), 119% (inactive). Moreover, the viability in assay [12] (at 0.00122 µM, OCI-P5x cells, with rucaparib 20 µM, 100% = cells with rucaparib alone) is 107% (inactive); in assay [12] (at 0.00122 µM, OCI-P5x cells, without rucaparib), 89.9% (active); in assay [12] (at 0.00488 µM, OCI-C5x cells, with rucaparib 10 µM, 100% = cells with rucaparib alone), 117% (inactive); in [12] (at 0.00488 µM, OCI-C5x cells, without rucaparib), 114% (inactive); in assay [12] (at 0.00488 µM, OCI-P5x cells, with rucaparib 20 µM, 100% = cells with rucaparib alone), 105% (inactive); in [12] (at 0.00488 µM, OCI-P5x cells, without rucaparib), 91.8% (active). Also, the viability was 125% (inactive) in assay [12] (at 0.0195 µM, OCI-C5x cells, with rucaparib 10 µM, 100% = cells with rucaparib alone); 111% (inactive) in [12] (at 0.0195 µM, OCI-C5x cells, without rucaparib); 98.3% (active) in assay [12] (at 0.0195 µM, OCI-P5x cells, with rucaparib 20 µM, 100% = cells with rucaparib alone); 89.5% (active) in assay [12] (at 0.0195 µM, OCI-P5x cells, without rucaparib).
